Our source for the AC50 values is PubChem BioAssay AID2284088 (EPA ToxCast).

The source made the active and inactive calls. Rule for the calls: active = hit-call score of the fitted dose curve at least 0.9, where 1 is the maximum; inactive = score below 0.9.

For this assay, the target named is human FLT4 Receptor Tyrosine Kinase, FLT4 (gene 2324) (UniProt P35916). Kind of assay: ERF_FR_ENZ_hFLT4: Eurofins (ERF) Enzymatic Radiometric [Km ATP] KinaseProfiler LeadHunter Assay for human FLT4 Receptor Tyrosine Kinase. Here is the method: ERF_FR_ENZ_hFLT4 is a biochemical, single-readout assay that uses extracted gene-proteins in a cell-free assay. Measurements were taken 1.5 hour after chemical dosing in a 96-well plate. See FLT4 Human RTK Kinase Enzymatic LANCE Assay [Km ATP], Cerep.ERF_FR_ENZ_hFLT4 is an assay component calculated from the ERF_FR_ENZ_hFLT4 assay. It is designed to measure enzyme activity using a type of enzyme reporter as detected by fluorescence intensity with LANCE technology.Data from the assay component ERF_FR_ENZ_hFLT4 was analyzed at the assay endpoint, ERF_FR_ENZ_hFLT4, in the positive analysis fitting direction relative to DMSO as the negative control and baseline of activity. Using a type of enzyme reporter, loss-of-signal activity can be used to understand changes in enzymatic activity as they relate to gene FLT4. To generalize the intended target to other relatable targets, this assay endpoint is annotated to the kinase intended target family, where the subfamily is receptor tyrosine kinase.
Chain of human FLT4 Receptor Tyrosine Kinase, FLT4 (gene 2324) (P35916 whole entry, looked up): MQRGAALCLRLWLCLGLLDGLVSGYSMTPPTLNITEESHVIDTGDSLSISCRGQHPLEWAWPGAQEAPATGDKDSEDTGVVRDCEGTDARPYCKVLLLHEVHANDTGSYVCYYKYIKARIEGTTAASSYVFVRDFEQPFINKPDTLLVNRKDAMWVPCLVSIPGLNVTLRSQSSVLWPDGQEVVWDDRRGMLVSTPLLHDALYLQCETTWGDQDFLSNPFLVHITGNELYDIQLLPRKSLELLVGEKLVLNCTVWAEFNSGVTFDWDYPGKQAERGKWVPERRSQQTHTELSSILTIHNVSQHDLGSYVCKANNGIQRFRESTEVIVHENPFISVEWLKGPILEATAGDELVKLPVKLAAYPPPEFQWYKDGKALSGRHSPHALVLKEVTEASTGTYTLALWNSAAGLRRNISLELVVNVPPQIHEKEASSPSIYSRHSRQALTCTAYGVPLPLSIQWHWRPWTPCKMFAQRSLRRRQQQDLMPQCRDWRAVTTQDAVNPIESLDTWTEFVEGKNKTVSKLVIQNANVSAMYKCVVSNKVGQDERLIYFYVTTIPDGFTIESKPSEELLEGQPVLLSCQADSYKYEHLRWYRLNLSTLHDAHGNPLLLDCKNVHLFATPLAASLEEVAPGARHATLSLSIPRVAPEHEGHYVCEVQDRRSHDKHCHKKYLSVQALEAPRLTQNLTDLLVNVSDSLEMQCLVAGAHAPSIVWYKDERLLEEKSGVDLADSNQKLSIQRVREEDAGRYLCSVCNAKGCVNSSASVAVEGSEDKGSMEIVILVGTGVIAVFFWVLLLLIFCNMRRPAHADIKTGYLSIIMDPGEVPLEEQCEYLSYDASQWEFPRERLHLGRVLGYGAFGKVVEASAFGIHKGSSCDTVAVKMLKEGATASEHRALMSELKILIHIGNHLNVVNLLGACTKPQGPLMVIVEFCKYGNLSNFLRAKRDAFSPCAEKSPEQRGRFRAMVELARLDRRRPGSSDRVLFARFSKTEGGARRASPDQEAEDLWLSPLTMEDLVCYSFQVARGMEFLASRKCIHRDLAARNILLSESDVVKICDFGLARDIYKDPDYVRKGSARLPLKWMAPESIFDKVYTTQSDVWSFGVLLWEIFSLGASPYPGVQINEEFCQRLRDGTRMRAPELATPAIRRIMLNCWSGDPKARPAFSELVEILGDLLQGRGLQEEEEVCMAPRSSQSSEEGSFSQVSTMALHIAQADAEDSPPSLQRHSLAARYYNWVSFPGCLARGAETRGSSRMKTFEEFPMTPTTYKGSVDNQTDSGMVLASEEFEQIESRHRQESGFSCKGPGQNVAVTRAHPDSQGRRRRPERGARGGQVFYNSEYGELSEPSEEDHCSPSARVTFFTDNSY
Flt4 (h) is incubated with 8 mM MOPS pH 7.0, 0.2 mM EDTA, 500 uM […], 10 mM MgAcetate and [gamma-33P]-ATP (specific activity and concentration as required). The reaction is initiated by the addition of the Mg/ATP mix. After incubation for 40 minutes at room temperature, the reaction is stopped by the addition of phosphoric acid to a concentration of 0.5%. […]
What is called AC50 is the concentration at which the activity in the assay is half-maximal. `O=C(/C=C/c1ccc(O)cc1)CC(=O)/C=C/c1ccc(O)cc1`: the AC50 is 1910 nM (active).
